Data reported in PubChem BioAssay (NCATS).
Inconclusive results are not listed. A number with no mark means an inactive call. The source made the active and inactive calls. Calls come from the whole dose curve; as a rule, active = well fitted inhibition curve with a large enough effect; inconclusive = small, poorly fitted or top-dose-only effect; inactive = flat fitted curve, though single readings scatter.

biological target: Calcium and integrin-binding protein 1 (Homo sapiens) (UniProt Q99828); experiment: Primary qHTS for Identification of Calcium Integrin Binding Protein 1 (CIB1) Competitor (AID 1508620); settings: CIB1-GST / FITC-alphaIIb peptide fluorescence polarization; series mostly up to 114 µM; activity change, negative = inhibition: at the top concentration; note: top concentration of the series differs between compounds
How it was run: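 Fluorescence polarization competition: GST-tagged CIB1 (1 uM final) preincubated with compound 15 min at room temperature, then FITC-labelled alphaIIb peptide (100 nM final) added. After 15 min at room temperature, polarization read at Ex 480/Em 540.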
% is set by controls: 0 for no effect and ±100 for the full control effect.

Sequence of Calcium and integrin-binding protein 1 (Homo sapiens) (Q99828 whole entry, looked up): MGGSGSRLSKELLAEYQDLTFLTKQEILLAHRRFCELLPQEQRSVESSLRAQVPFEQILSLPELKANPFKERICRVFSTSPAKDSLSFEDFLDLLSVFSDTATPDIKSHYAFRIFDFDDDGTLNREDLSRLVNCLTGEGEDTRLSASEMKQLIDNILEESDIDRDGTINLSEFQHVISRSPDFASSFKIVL

Row | Compound | activity change, negative = inhibition [%] | Potency
1 | O=C(CNC(=O)c1cccc2ccccc12)OC(C(=O)Nc1cc(C(F)(F)F)ccc1Cl)c1ccccc1 (configuration not stated) | -3.9 | –
2 | Cc1ccc(CNc2ncnc3ccc(-c4ccoc4C)cc23)o1 | -6.85 | –
3 | Cc1ccccc1C(=O)N1CCc2cc(-c3nc(NC(=O)c4ccc5c(c4)OCO5)sc3C)ccc21 | 0.109 | –
4 | Cc1cccc(CNc2ncnc3ccc(-c4ccccc4Cl)cc23)c1 | 2.68 | –
5 | COc1ccc(OC)c(-c2nnc(NC(=O)Nc3ccc4ccccc4c3)s2)c1 | 2.95 | –
6 | COc1ccc(C2c3c(n(Cc4ccccc4)cnc3=N)Oc3ccc4ccccc4c32)cc1OC (configuration not stated) | 3 | –
7 | Brc1cnc2nc(SCc3ccccc3)[nH]c2c1 | 0.0892 | –
8 | CN1CCN(c2cccc(Nc3nn4c(=O)c5ccc(C(F)(F)F)cc5nc4s3)c2)CC1 | -9.81 | –
9 | Cc1ccccc1-c1csc2ncnc(Sc3nnnn3C)c12 | 2.94 | –
10 | COc1ccccc1C1=Nn2c(nnc2-c2ccccc2C)SC1 | – | inactive
11 | C[C@H](N)C(=O)Nc1cccc(-c2nn3c(=O)cc(N4CCNCC4)nc3s2)c1 | 4.28 | –
12 | Cc1cc(C)nc(NC(=S)N2CCN(c3ccc(Cl)nn3)CC2)c1 | 0.476 | –
13 | CS(=O)(=O)/C=C/c1nc(Nc2cc(F)cc(F)c2)c2ncn(CC(F)F)c2n1 | 9.77 | –
14 | CC(C)(C)OC(=O)N1CCN(c2ccc(NCc3occc3-c3ccc(C#N)cc3)cc2)CC1 | -8.68 | –
15 | COc1cc(OC)cc(-c2nnc3n2N=C(c2c(OC)cccc2OC)CS3)c1 | 5.77 | –
16 | Cc1cc(N[S+](=O)([O-])c2cc3c(cc2Cl)NC(=O)CO3)ccc1Br | -6.83 | –
17 | O=C(Nc1ccc(Cl)c(Cl)c1)N1CCN(c2ccncc2)CC1 | 0.613 | –
